Test systems include NCI-H23 lung; NCI-H226 lung; NCI-H322M lung; HOP-62 NSCLC; NCI-H460 lung; NCI-H522 lung; A549/ATCC NSCLC; 786-0 renal; COLO 205 colon; DU-145 prostate; K-562 leukemia; MDA-MB-231 breast; RXF 393 renal; SF-268 CNS; SF-295 CNS; SF-539 CNS; UACC-257 melanoma; M14 melanoma.
What all share (assay): NCI-60 one-dose screen, 48 h (100 = growth as untreated, 0 = no growth, -100 = all killed)
Holding throughout (details): 10 µM unless noted

Compounds without any hit were thinned out: in the full panel of roughly 83,000, 20% have a hit.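 For each line, cells grew in 96-well plates with the test compound present at a single concentration for 48 hours.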 A number with no mark means an inactive call. Activity calls are given as the source filed them. Rule for the calls: active = growth percent below 10; inactive = the rest.

For `CCO/C=N/C1=C(C#N)C(c2ccc(Cl)cc2)c2sc3c(C)cccc3c2O1` (stereo not given), the growth was 25.2% with NCI-H23 lung; 51.1% with NCI-H226 lung; 43.6% in the test with NCI-H322M lung; 41.4% with HOP-62 NSCLC; 4.89% (active) with NCI-H460 lung; 8.93% (active) in the test on NCI-H522 lung. Further, the growth is 26.9% in the test with A549/ATCC NSCLC; 29.1% in the test with 786-0 renal; 4.67% (active) in the test on COLO 205 colon; 19.2% in the test on DU-145 prostate; 7.31% (active) in the test on K-562 leukemia; 24.4% with MDA-MB-231 breast. Moreover, the growth with RXF 393 renal is -27.6% (active); with SF-268 CNS it was 51.1%; in the test with SF-295 CNS it was -19.3% (active); in the test with SF-539 CNS it was -11.5% (active); with UACC-257 melanoma, 76.2%.
On to `O=C(CN1CCN(c2cc(=O)n(-c3ccccc3)c3ccccc23)CC1)Nc1cccc(C(F)(F)F)c1`, for which the growth is 55.5% in the test with NCI-H23 lung; 56.6% in the test with NCI-H226 lung; 82.4% with NCI-H322M lung; 70.6% in the test with HOP-62 NSCLC; 57.9% with NCI-H460 lung; 56.5% with NCI-H522 lung. Further, the growth with A549/ATCC NSCLC is 51.8%; in the test on 786-0 renal, 80.5%; in the test on COLO 205 colon it was 68.5%; in the test on DU-145 prostate it was 64.7%; in the test with K-562 leukemia it was 23.4%; with MDA-MB-231 breast, 68.7%. The growth with RXF 393 renal was 62.2%; in the test with SF-268 CNS it was 66.2%; in the test with SF-295 CNS, 59%; in the test with SF-539 CNS, 71.5%; with UACC-257 melanoma, 38.8%; in the test with M14 melanoma, 60.5%.
For the molecule `NC(N)=Nc1ccc(Nc2cccc(Oc3ccc(Cl)c(C(F)(F)F)c3)c2)cn1`, the growth is 32% with NCI-H23 lung; 36.5% in the test on NCI-H226 lung; 52.9% in the test with NCI-H322M lung; 17.4% in the test on HOP-62 NSCLC; -71.3% (active) in the test on NCI-H460 lung; 18% in the test on NCI-H522 lung. The growth is 19.9% in the test with A549/ATCC NSCLC; 54.3% in the test on 786-0 renal; -48.7% (active) in the test on COLO 205 colon; 38.3% in the test on DU-145 prostate; -48.8% (active) with K-562 leukemia; 47.5% with MDA-MB-231 breast. The growth in the test with RXF 393 renal is 56.6%; in the test with SF-268 CNS, 53.6%; with SF-295 CNS, 23.8%; in the test with SF-539 CNS it was 78.5%; in the test on UACC-257 melanoma, 31.9%; in the test on M14 melanoma it was 41.2%.
For `Cc1nn(-c2ccccc2)c2ncnc(N/N=C/c3ccccc3)c12`, the growth in the test with NCI-H23 lung is 97.3%; in the test on NCI-H226 lung, 78.3%; with NCI-H322M lung, 95%; in the test with HOP-62 NSCLC, 116%; in the test with NCI-H460 lung, 95.6%; with NCI-H522 lung, 85.8%. Further, the growth with A549/ATCC NSCLC was 92.4%; in the test on 786-0 renal, 84.6%; in the test with COLO 205 colon, 104%; in the test with DU-145 prostate it was 91.2%; in the test on K-562 leukemia it was 78.5%; in the test on MDA-MB-231 breast, 109%. Further, the growth was 91.3% in the test with RXF 393 renal; 91.7% with SF-268 CNS; 108% in the test on SF-295 CNS; 103% in the test with SF-539 CNS; 113% with UACC-257 melanoma.
Consider `O=C(CCn1cc[n+](CC(=O)c2ccc(-c3ccccc3)cc2)c1)Nc1cccc2cccnc12`, for which the growth was 81.1% with NCI-H23 lung; 83.3% in the test with NCI-H226 lung; 92.2% with NCI-H322M lung; 102% with HOP-62 NSCLC; 91.9% with NCI-H460 lung; 48% in the test with NCI-H522 lung. Moreover, the growth is 94.4% in the test on A549/ATCC NSCLC; 97.7% in the test with 786-0 renal; 72.8% with COLO 205 colon; 90.9% in the test on DU-145 prostate; 45.9% in the test on K-562 leukemia; 65.1% in the test on MDA-MB-231 breast. The growth with RXF 393 renal is 90.5%; with SF-268 CNS, 72.2%; with SF-295 CNS, 100%; in the test on SF-539 CNS, 80.8%; in the test with UACC-257 melanoma it was 40.9%; in the test with M14 melanoma it was 82.3%.
Turning to `NC(N)=Nc1ccc(Oc2cccc(Nc3cccc(C(F)(F)F)c3)c2)cn1`, the growth with NCI-H23 lung is -2.6% (active); in the test on NCI-H226 lung it was 20.1%; with NCI-H322M lung, 14.7%; in the test on HOP-62 NSCLC it was 3.3% (active); with NCI-H460 lung it was -76.8% (active); with NCI-H522 lung it was -34.6% (active). The growth is 35.8% with A549/ATCC NSCLC; 33.7% with 786-0 renal; -47.3% (active) in the test on COLO 205 colon; -10.7% (active) in the test on DU-145 prostate; -47.3% (active) in the test on K-562 leukemia; 12% in the test on MDA-MB-231 breast. The growth was 2.79% (active) in the test with RXF 393 renal; 49.3% in the test on SF-268 CNS; -86.1% (active) with SF-295 CNS; 70.8% in the test with SF-539 CNS; 25.8% in the test with UACC-257 melanoma; 5.01% (active) with M14 melanoma.
Take `N#Cc1cn(Cc2ccc(Cl)cc2Cl)c(C(=O)c2ccc(Br)cc2)c1N`: the growth is 93.8% in the test with NCI-H23 lung; 75.6% with NCI-H226 lung; 95% with NCI-H322M lung; 82.6% with HOP-62 NSCLC; 95.9% with NCI-H460 lung; 91.2% in the test on NCI-H522 lung. Also, the growth with 786-0 renal was 99.1%; with COLO 205 colon it was 114%; in the test on DU-145 prostate it was 99.7%; in the test with K-562 leukemia it was 94.9%; in the test on MDA-MB-231 breast, 88.2%; in the test with RXF 393 renal it was 95.8%. Besides, the growth in the test with SF-268 CNS was 92.7%; in the test on SF-295 CNS, 83.7%; with SF-539 CNS, 81.4%; in the test with UACC-257 melanoma, 92.1%; in the test with M14 melanoma it was 98%.
For `CCN1CCN(C(=O)[C@]23CCC(C)(C)C[C@H]2C2=CC[C@@H]4[C@@]5(C)Cc6c([nH]c7ccccc67)C(C)(C)[C@@H]5CC[C@@]4(C)[C@]2(C)CC3)CC1`, the growth in the test on NCI-H23 lung was 87.7%; with NCI-H226 lung it was 84.4%; in the test on NCI-H322M lung it was 89.1%; in the test on HOP-62 NSCLC, 110%; with NCI-H460 lung it was 76.5%; in the test with NCI-H522 lung it was 90.5%. Also, the growth in the test on A549/ATCC NSCLC was 59.7%; in the test with 786-0 renal, 94.2%; in the test with COLO 205 colon, 102%; in the test with DU-145 prostate, 83.3%; in the test on MDA-MB-231 breast, 74.1%; in the test with RXF 393 renal, 75.9%. Moreover, the growth in the test on SF-268 CNS was 90.1%; with SF-295 CNS it was 91.9%; in the test with SF-539 CNS, 94%; in the test on UACC-257 melanoma, 88.2%; with M14 melanoma, 84.5%.

(Values after PubChem BioAssay (NCI).)
